An excerpt weighted towards active compounds, which were near 0.9% of everything screened.
SRC3 TRFRET art: TR-FRET detection interference compounds, artefact control for PPARgamma SRC-3 recruitment agonists, biochemical, TR-FRET ratio; AID 1048, 2008; TR-FRET artefact counter-screen, PPARgamma/SRC-3 format; active compounds read high; 99,000 compounds, 0.39% hits; TR-FRET ratio at 8 µM; in the data active = TR-FRET ratio above about 2000
PPARg SRC-2 ag: agonists of PPARg-SRC-2 recruitment, primary screen, biochemical, HTS; Peroxisome proliferator-activated receptor gamma (Homo sapiens), P37231; activation, % at 8 µM; PPARgamma LBD-SRC-2 recruitment; 200,000 compounds, 0.34% hits
Target sequence (P37231 whole entry, looked up, the tested form may be a part): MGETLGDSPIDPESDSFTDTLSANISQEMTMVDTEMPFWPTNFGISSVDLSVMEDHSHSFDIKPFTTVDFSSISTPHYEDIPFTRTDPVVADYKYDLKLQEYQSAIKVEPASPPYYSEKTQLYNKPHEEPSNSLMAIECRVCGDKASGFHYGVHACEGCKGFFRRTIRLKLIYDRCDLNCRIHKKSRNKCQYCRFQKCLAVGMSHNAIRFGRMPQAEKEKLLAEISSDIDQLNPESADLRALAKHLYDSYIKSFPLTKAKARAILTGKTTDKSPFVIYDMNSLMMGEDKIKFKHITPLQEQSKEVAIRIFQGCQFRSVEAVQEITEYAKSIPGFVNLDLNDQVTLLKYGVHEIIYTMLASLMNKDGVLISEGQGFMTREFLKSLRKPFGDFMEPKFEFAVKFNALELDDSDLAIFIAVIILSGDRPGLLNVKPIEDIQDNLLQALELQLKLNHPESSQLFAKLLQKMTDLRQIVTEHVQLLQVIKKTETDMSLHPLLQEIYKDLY
SRC1 TRFRET art: TR-FRET detection interference compounds, primary screen, artefact control for PPARgamma SRC-1 recruitment agonists, biochemical, TR-FRET emission ratio; 99,000 compounds, 0.34% hits; TR-FRET ratio at 8 µM; TR-FRET detection artefact counter-screen; active compounds read high; in the data active = TR-FRET ratio above about 2300
PPARg SRC1 recr: PPARgamma agonists recruiting SRC-1 coactivator, primary screen, biochemical. PPARgamma-SRC-1 coactivator recruitment biochemical assay. 200,000 compounds, 0.41% hits. activation, % at 8 µM; in the data active = activation above about 19%
SRC2 TRFRET art: TR-FRET signal artefacts, primary screen, artefact control for PPARgamma SRC-2 agonist project, biochemical; 200,000 compounds, 0.4% hits; TR-FRET artefact counter-screen; active compounds read high; TR-FRET ratio at 8 µM; in the data active = TR-FRET ratio above about 2000
PPARg SRC3 recr: PPARgamma agonists recruiting SRC-3 coactivator, primary screen, biochemical; 200,000 compounds, 0.26% hits; Peroxisome proliferator-activated receptor gamma (Homo sapiens), P37231; activation, % at 8 µM; biochemical PPARgamma/SRC-3 coactivator recruitment assay; in the data active = activation above about 23%
PPARg SRC2 conf: agonists of PPARgamma SRC-2 coactivator recruitment, confirmation, biochemical, HTS; activation, % at 8 µM; 790 compounds, 52% hits; shares compounds with PPARg SRC3 recr; AID 1297, 2008; biochemical SRC-2 recruitment by PPARgamma
PPARg SRC1 conf: PPARgamma agonists recruiting SRC-1 coactivator, confirmation, biochemical. AID 1300, 2008. 790 compounds, 43% hits. PPARgamma–SRC-1 coactivator recruitment biochemical assay. activation, % at 8 µM. shares compounds with PPARg SRC3 recr; in the data active = activation above about 20%
PPARg SRC3 conf: PPARgamma-driven SRC-3 coactivator recruitment agonists, confirmation, biochemical | shares compounds with PPARg SRC3 recr | biochemical PPARgamma-SRC-3 coactivator recruitment, agonist mode | activation, % at 8 µM | 790 compounds, 29% hits | AID 1301, 2008; in the data active = activation above about 24%
Of the large screens only hits and unclear results are named; the others gave an inactive call (follow-up assays come after a bar, where shown). Rule as the data show it, unless noted: active = activation above about 22%; inactive = the rest.

CN(C)c1ccc(/C=C/c2cc[n+](C)c3ccccc23)cc1	SRC3 TRFRET art 2979, PPARg SRC-2 ag 61, SRC1 TRFRET art 3265, PPARg SRC1 recr 83, SRC2 TRFRET art 2947, PPARg SRC3 recr 61 | PPARg SRC2 conf 65 | PPARg SRC1 conf 49 | PPARg SRC3 conf 43
O=C1Nc2ccccc2/C1=C/c1cnc[nH]1	PPARg SRC3 recr 33 (no result: SRC3 TRFRET art, SRC1 TRFRET art)
Cc1ccc(Cn2cc(C=O)c(-c3ccc(C)cc3)n2)cc1	none
CCCCCCn1c(O)c(C=Nc2c(C)n(C)n(-c3ccccc3)c2=O)c(=O)[nH]c1=O	PPARg SRC-2 ag 25 (no result: SRC3 TRFRET art, SRC1 TRFRET art)
c1cncc(CNC2CCCC2)c1	SRC1 TRFRET art 3393, PPARg SRC1 recr 40
COc1ccc(-c2cc(=NCCC(=O)O)c3cc(C)ccc3o2)cc1	none
Cc1ccc(CN2C3CCCC2CC(NC(=O)Nc2cccc(F)c2)C3)cc1 (centres undefined)	none
Cc1nn(-c2ccccc2)c2c1C(c1ccc3c(c1)OCO3)SCC(=O)N2 (centres undefined)	none (no result: SRC3 TRFRET art, SRC1 TRFRET art)
N=C1c2ccccc2CN1NC(=O)c1ccc(Br)cc1	none
O=C(N/N=C/c1c(O)n(CCc2ccccc2)c(=O)[nH]c1=O)c1ccncc1	SRC2 TRFRET art 2004
